{
  "source": "PubChem BioAssay AID743398",
  "about": "(Broad Institute, 2014)",
  "note": "In all, about 300,000 compounds went through this assay and about 3,600 (1.2%) were called active. This excerpt belongs to a sample that is enriched for actives. Values without a mark were called inactive. No stated cut-off is given here; in the data, active means activation above about 30% (passing the limit was not always enough); inconclusive means no clear call, values can overlap the other calls.",
  "data": [
    {"assay": "activation of beta-catenin signaling reporter – cell-based, plate reader, single point, primary screen (AID 743398);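 further: 0% = neutral control wells and 100% = positive control wells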", "conditions": "Wnt/beta-catenin reporter cell assay, activator, at 9.35 µM, stronger effect = higher value", "values": [
      {"compound": "CN(C(=O)CN1CCN(c2cc(-c3ccc(OCc4ccccc4)cc3)ncn2)CC1)c1ccccc1", "activation": "-1.53%"},
      {"compound": "CC(=O)Nc1cccc(-c2csc(Nc3cccc(C)n3)n2)c1", "activation": "26.8%"},
      {"compound": "Oc1ccc(-n2nnnc2SCc2c(F)cccc2Cl)cc1", "activation": "-2.71%"},
      {"compound": "COC(=O)C1=C(C(=O)OC)C2C=C(C(C)C)C1C(=O)C2(C)O", "note": "(configuration not stated)", "activation": "-3.31%"},
      {"compound": "COc1cccc(C(O)c2nc3ccccc3n2C)c1", "note": "(configuration not stated)", "activation": "47.8% (active)"},
      {"compound": "O=[N+]([O-])c1cc(C(F)(F)F)ccc1NN=C1CCCC1", "activation": "6.33%"},
      {"compound": "COc1ccc(Cn2c(-c3ccc(Cl)cc3)c[n+]3ccccc23)cc1", "activation": "68.9% (active)"},
      {"compound": "CCc1nc2c(OCc3ccc(C(F)(F)F)cc3)cccn2c1N(C)C(=O)CC(C)C", "activation": "-1.72%"},
      {"compound": "O=C(NC1CCCCC1)C(c1cc2ccccc2o1)n1c(=O)c(-c2ccco2)nc2ccccc21", "note": "(configuration not stated)", "activation": "2.44%"},
      {"compound": "CCCNC(=O)C1(C)CCCN(Cc2cccc(C(F)(F)F)c2)C1", "note": "(configuration not stated)", "activation": "-4.42%"},
      {"compound": "COc1ccc(C2=Nc3ccccc3NC(=O)C2N(C(=O)c2cc3ccccc3[nH]2)c2ccccc2)cc1", "note": "(configuration not stated)", "activation": "23.9%"},
      {"compound": "COc1ccc2nc(-c3ccccn3)ccc2c1", "activation": "1.79%"},
      {"compound": "CC(C)[C@@H](C)/C=C/[C@@H](C)[C@H]1CC[C@@H]2[C@]1(C)CCC1[C@]23C=C[C@]2(C[C@@H](O)CC[C@]12C)N(c1ccc([N+](=O)[O-])cn1)O3", "note": "(some centres not stated)", "activation": "-14.5%"},
      {"compound": "Cc1cccc2c1N(CC(=O)OC(C)C)C(=O)C2=O", "activation": "-1.39%"},
      {"compound": "CCC(C)(C)NC(=O)C(c1cccn1C)N(Cc1ccc(C)cc1)C(=O)Cn1nnc2ccccc21", "note": "(configuration not stated)", "activation": "0.194%"},
      {"compound": "COc1ccc(OC)c(C(O)c2ncc(-c3cccc(C(F)(F)F)c3)[nH]2)c1", "note": "(configuration not stated)", "activation": "-1.7%"},
      {"compound": "CCCC(=O)N1c2ccc(-c3csc(N)n3)cc2CC1C", "note": "(configuration not stated)", "activation": "56.5% (active)"},
      {"compound": "CC(C)CCNC(=O)c1[nH]c(C(F)(F)F)nc1-c1ccccc1", "activation": "-0.284%"},
      {"compound": "CCOC(=O)C1=CC[C@@H](c2ccncc2)N(S(=O)(=O)c2ccc(C)cc2)C1", "activation": "-0.651%"},
      {"compound": "C=CCN=C1NC(c2cccc(C(F)(F)F)c2)C(C(=O)OC)=C(C)N1C", "note": "(configuration not stated)", "activation": "1.05%"},
      {"compound": "Cc1cc(=O)oc2c3c(cc(OCC(=O)NCC(O)c4ccccc4)c12)OC(C)(C)CC3", "note": "(configuration not stated)", "activation": "-1.47%"},
      {"compound": "C#CCN([C@@H](C)C(=O)OCC)S(=O)(=O)c1ccc(Br)cc1F", "activation": "-2.08%"},
      {"compound": "O=C(NNC(=O)C1CCCC1)c1ccc(F)cc1", "activation": "-1.64%"},
      {"compound": "Cn1c(SCc2c(F)cccc2Cl)nnc1-c1cnccn1", "activation": "41.7% (active)"},
      {"compound": "CC(=O)C1=C(C)N(Cc2ccccc2)C(=S)NC1c1cccc(Br)c1", "note": "(configuration not stated)", "activation": "-4.75%"},
      {"compound": "CC[C@H](NC(=O)[C@H](Cc1ccccc1)NC(=O)[C@H]1O[C@@H](n2cnc3c(=O)[nH]c(N)nc32)[C@H](O)[C@@H]1O)c1ccccc1", "activation": "-0.864%"},
      {"compound": "COC(=O)c1ccc(CSc2nncn2N)cc1", "activation": "-7.5%"},
      {"compound": "Cc1ccc2nc(N3C(=O)C(O)=C(C(=O)c4ccco4)C3c3cccc(O)c3)sc2c1", "note": "(configuration not stated)", "activation": "8.29%"},
      {"compound": "C=CCNC(=O)c1ccc2c3n(nc2c1)-c1ccc(C)cc1CO3", "activation": "38.9% (active)"},
      {"compound": "COc1ccc(N=C(C)c2sc3ccccc3c2O)cc1", "activation": "50.3% (active)"},
      {"compound": "O=C(NCc1cccc(C(F)(F)F)c1)c1ccc2sc(COCCO)nc2c1", "activation": "0.012%"},
      {"compound": "O=C(Nc1c(Cl)c(C2CC2)nn1-c1ccccc1)C(Cl)(Cl)Cl", "activation": "-2.16%"},
      {"compound": "CCCCCCN1CCN(C2CN(Cc3cn(Cc4ccc(F)cc4)nn3)S(=O)(=O)C2)CC1", "note": "(configuration not stated)", "activation": "-5.62%"},
      {"compound": "O=C(Nc1ccc(C(=O)O)c(O)c1)c1ccccc1", "activation": "-0.311%"},
      {"compound": "CCCCCCCCN1C(=O)[C@@H](CC(=O)NCCCC)C[C@@]2(C(=O)OC)C1=C[C@H](C(C)(C)C)O[C@@H]2C", "activation": "-3%"},
      {"compound": "CN(Cc1ccccc1)C(=O)CCC1CCN(C(=O)c2ccco2)CC1", "activation": "-3.66%"},
      {"compound": "O=C(c1ccncc1)N1CCN(c2ccc3ccccc3n2)CC1", "activation": "3.16%"},
      {"compound": "Cc1cccc(C)c1NC(=O)COC(=O)c1c(C)nn(-c2ccccc2)c1C", "activation": "2.07%"},
      {"compound": "Cn1c(CNC(=O)c2ccccc2F)nnc1SCc1ccc(F)cc1", "activation": "-0.026%"},
      {"compound": "CC1CC(C)CN(CC(=O)Nc2ccc(S(N)(=O)=O)cc2)C1", "note": "(configuration not stated)", "activation": "-0.27%"},
      {"compound": "O=c1oc2ccccc2c(=O)c2ccccc12", "activation": "-3.29%"},
      {"compound": "Cc1[nH]c2ccccc2c1/C=N\\NC(=O)Cn1nnc(-c2ccccc2)n1", "activation": "-3.53%"},
      {"compound": "CCC(c1nnnn1-c1ccc2c(c1)OCCO2)N1CCN(c2ccc(C(F)(F)F)cn2)CC1", "note": "(configuration not stated)", "activation": "0.0485%"},
      {"compound": "c1ccc2c(c1)nnn2-c1ccncc1", "activation": "-1.47%"},
      {"compound": "CCOc1cc(/C=C2/C(=N)N3OC(C)=CC3=NC2=O)ccc1OC", "activation": "39.2% (active)"},
      {"compound": "COc1ccc(Cn2c(=O)oc3ccccc32)cc1", "activation": "8.74%"},
      {"compound": "N#CCCN(C(=O)Nc1ccc(Cl)c(Cl)c1)C1CCCCC1", "activation": "2.31%"},
      {"compound": "COC(=O)[C@@]12C[C@@H](CC(=O)N3CCC(c4ccccc4)CC3)C(=O)N(Cc3ccccc3)C1=CCC(C)(C)C2", "activation": "-3.58%"},
      {"compound": "COCCNC(=O)c1ccc2nc(Cc3ccc(OC)c(OC)c3)oc2c1", "activation": "1.55%"},
      {"compound": "c1ccc(C2=Nc3cccc4cccc(c34)N2)cc1", "activation": "-4.88%"},
      {"compound": "COc1cccc(OCC(=O)NCCS(=O)(=O)N2CCN(c3ccccc3)CC2)c1", "activation": "-0.863%"},
      {"compound": "CCOc1ccccc1C(=O)N1CCC[C@@H]1C(=O)N1CCC[C@H]1C(=O)NCc1ccccc1", "activation": "1.73%"},
      {"compound": "O=S1(=O)c2c(cccc2N2CCCC2)O[C@H](COCc2ccccc2)CN1C1CC1", "activation": "-2.59%"},
      {"compound": "COc1ccc(NC(=O)C2(C)Cc3c(-c4cccc(NC(C)=O)c4)ccnc3O2)cc1OC", "note": "(configuration not stated)", "activation": "-0.993%"},
      {"compound": "Cn1ccc(NC(=O)Nc2ccc(Cl)cc2)n1", "activation": "20.1%"},
      {"compound": "COc1cccc(NC(=O)CN(C)C(=O)CSC(=S)N2CCCC2)c1", "activation": "0.702%"},
      {"compound": "Cc1ccc(Sc2cc(C(=O)c3ccccc3C(=O)O)ccc2[N+](=O)[O-])cc1", "activation": "0.926%"},
      {"compound": "OC(c1ccccc1)c1nc(-c2cnc3ccccc3c2)cs1", "note": "(configuration not stated)", "activation": "50.7% (active)"},
      {"compound": "Cc1ccc(OCC(=O)Nc2nnc(-c3ccco3)s2)cc1", "activation": "-0.584%"},
      {"compound": "CS(=O)(=O)N1CCC(C(=O)N2CCN(c3ccccc3)CC2)CC1", "activation": "-0.44%"},
      {"compound": "Fc1ccc(-c2csc(-c3ccc(C4SCCS4)cc3)n2)cc1F", "activation": "34% (active)"},
      {"compound": "N#Cc1ccccc1NC(=O)c1ccc2c(c1)OCO2", "activation": "3.38%"},
      {"compound": "CC(C)(C)C(=O)CSc1nc2ccccc2o1", "activation": "52.3% (active)"},
      {"compound": "c1cnc(N2CCN(c3ccc4ccccc4n3)CC2)nc1", "activation": "36.8% (active)"},
      {"compound": "COc1ccccc1N1CCN(/N=C/c2ccc(O)cc2O)CC1", "activation": "37.4% (active)"},
      {"compound": "COc1cccc(C(=O)Nc2ccc(N3CCN(C(=O)c4ccco4)CC3)cc2)c1", "activation": "-1.7%"},
      {"compound": "CCOC(=O)N1CCN(C(=O)COc2ccc3oc4c(c3c2)CCCC4)CC1", "activation": "-0.344%"},
      {"compound": "Cc1ccc(S(=O)(=O)N2CCN(C(=O)COC(=O)c3c(C)cc(C)cc3C)CC2)c(C)c1", "activation": "-2.2%"},
      {"compound": "O=C(N[C@H](Cc1ccccc1)C(=O)N1CCCN(Cc2cccs2)CC1)[C@H]1O[C@@H](n2ccc(=O)[nH]c2=O)[C@H](O)[C@@H]1O", "activation": "2.26%"},
      {"compound": "Cc1cccc2cc3c(N)c(C(=O)N4CCCc5ccccc54)sc3nc12", "activation": "-13.9%"},
      {"compound": "CCOC(=O)N1CCN(C(=O)c2ccccc2N(Cc2ccccc2)S(=O)(=O)c2ccc(OC)cc2)CC1", "activation": "-3.31%"},
      {"compound": "CCNc1nc(NCC)nc(N/N=C/c2ccc(O)c(OC)c2)n1", "activation": "-3.98%"},
      {"compound": "Cc1cccnc1CC(C)NC(=O)c1cc(COc2cncc(Cl)c2)on1", "note": "(configuration not stated)", "activation": "7.75%"},
      {"compound": "COC(=O)C1=C(C)N(Cc2cccc(C(F)(F)F)c2)C(=NCc2ccccc2)NC1c1ccc(Cl)cc1", "note": "(configuration not stated)", "activation": "-31.1%"},
      {"compound": "CCc1noc(C)c1C(=O)Nc1nc2ccc(OC)cc2s1", "activation": "9.85%"},
      {"compound": "CS(=O)(=O)/C(C#N)=C/c1cccn1S(=O)(=O)c1ccc([N+](=O)[O-])cc1", "activation": "-1.05%"},
      {"compound": "COc1ccc(OCc2cc(C(=O)N3CCCC3)no2)c2ccccc12", "activation": "43% (active)"},
      {"compound": "Cc1ccc(Cl)cc1NC(=O)c1ccccn1", "activation": "-3.27%"},
      {"compound": "COc1ccc(O)c(/C=N/N=C/c2cccc([N+](=O)[O-])c2)c1", "activation": "5.49%"},
      {"compound": "COC(=O)c1ccc(-n2cnc3ccccc32)nc1", "activation": "41.6% (active)"},
      {"compound": "O=C(O)c1cc(S(=O)(=O)N(Cc2ccccc2)c2ccccc2)ccc1Cl", "activation": "1.67%"},
      {"compound": "O=C(O)CCCCc1nc2ccccc2s1", "activation": "-1.61%"},
      {"compound": "Cc1ccc(NC(=O)Nc2ccc3oc(C)nc3c2)cc1", "activation": "53.7% (active)"},
      {"compound": "Cc1cccc(-c2noc(-c3ccc(F)cc3)n2)c1", "activation": "51% (active)"},
      {"compound": "O=C(NCc1ccc(F)cc1)c1cc(C2CCCCN2C(=O)c2ccccn2)on1", "note": "(configuration not stated)", "activation": "-0.749%"},
      {"compound": "COc1cc(OC)cc(-c2c(-c3ccc(F)cc3)c3cc(-c4ccc5cc[nH]c5c4)ccc3n2C)c1", "activation": "-17.5%"},
      {"compound": "CCOC(=O)[C@]12CCCC=C1N(CCC1=CCCCC1)C(=O)[C@H](CC(=O)N1CCN(C(=O)c3ccco3)CC1)C2", "activation": "-1.88%"}
    ]}
  ]
}
